# According to PubChem BioAssay AID1479148 (National Center for Advancing Translational Sciences (NCATS), 2020):
# Results filed as inconclusive are left out. Activity calls are given as the source filed them. Calls follow the shape of the full dose curve.
# Assay: Confirmatory qHTS for inhibitors of SARS-S pseudo-typed particle cell entry
# Details: SARS-S pseudotyped particle cell entry, reporter luminescence; series mostly up to 57.1 µM
row,Compound,Potency
1,CCN(CC)CCNC(=O)c1c(C)[nH]c(/C=C2\C(=O)Nc3ccc(F)cc32)c1C,6.07 µM (active)
2,COc1cc([C@@H]2c3cc4c(cc3C(O[C@@H]3O[C@@H]5CO[C@@H](c6cccs6)OC5[C@H](O)[C@H]3O)C3COC(=O)[C@@H]32)OCO4)cc(OC)c1O (stereo partly drawn),1.08 µM (active)
3,COC(=O)C1=C(C)NC(C)=C(C(=O)OCC(C)C)C1c1ccccc1[N+](=O)[O-] (stereo not drawn),19.2 µM (active)
4,CC(C)OC(=O)[C@H](C)N[P@](=O)(CO[C@H](C)Cn1cnc2c(N)ncnc21)Oc1ccccc1,0.171 µM (active)
5,CO[C@@]12[C@H](COC(N)=O)C3=C(C(=O)C(C)=C(N)C3=O)N1C[C@@H]1N[C@@H]12,6.07 µM (active)
6,O=C1c2c(O)ccc(O)c2C(=O)c2c(NCCNCCO)ccc(NCCNCCO)c21,0.121 µM (active)
7,CNC(=O)c1cc(Oc2ccc(NC(=O)Nc3ccc(Cl)c(C(F)(F)F)c3)c(F)c2)ccn1,8.57 µM (active)
8,COc1cc2c(cc1Cc1cccc(Cl)c1F)c(=O)c(C(=O)O)cn2[C@H](CO)C(C)C,0.0607 µM (active)
9,COc1cc(N)c(Cl)cc1C(=O)NC1CCN(CCCOc2ccc(F)cc2)CC1OC (stereo not drawn),inactive
10,CN1CCC(=C2c3ccccc3CCc3sccc32)CC1,27.1 µM (active)
11,c1ccc2c(c1)Sc1ccccc1N2CC1CN2CCC1CC2 (stereo not drawn),27.1 µM (active)
12,C=C1c2c(Cl)ccc(O)c2C(O)=C2C(=O)[C@@]3(O)C(O)=C(C(N)=O)C(=O)[C@@H](N(C)C)[C@@H]3[C@@H](O)[C@H]12,15.2 µM (active)
13,CC(C)(C)C(=O)OCOP(=O)(COCCn1cnc2c(N)ncnc21)OCOC(=O)C(C)(C)C,0.0383 µM (active)
14,CC(=O)Oc1ccccc1C(=O)Nc1ncc([N+](=O)[O-])s1,12.1 µM (active)
15,NCCNc1ccc(NCCN)c2c1C(=O)c1ccncc1C2=O,0.857 µM (active)
16,C[n+]1c2cc(N)ccc2cc2ccc(N)cc21 (tested in a mixture with another compound),6.81 µM (active)
17,O=C(Nc1ccc([N+](=O)[O-])cc1Cl)c1cc(Cl)ccc1O,0.541 µM (active)

row,Compound,Potency
1,Nc1nc(Cl)nc2c1ncn2C1CC(O)C(CO)O1 (stereo not drawn),12.1 µM (active)
2,CN(C)CC/C=C1\c2ccccc2Sc2ccc(Cl)cc21,21.5 µM (active)
3,COc1cccc2c1C(=O)c1c(O)c3c(c(O)c1C2=O)C[C@@](O)(C(C)=O)C[C@@H]3O[C@H]1C[C@H](N)[C@H](O)[C@H](C)O1,2.15 µM (active)
4,CCN1CCN(Cc2ccc(Nc3ncc(F)c(-c4cc(F)c5nc(C)n(C(C)C)c5c4)n3)nc2)CC1,0.961 µM (active)
5,CCCCCCCCCCCCCC[n+]1ccc(C)cc1,3.83 µM (active)
6,CC(C)(C)NC(=O)[C@H]1CC[C@H]2[C@@H]3CC[C@H]4NC(=O)C=C[C@]4(C)[C@H]3CC[C@]12C,inactive
7,CC[C@@]1(O)C(=O)OCc2c1cc1n(c2=O)Cc2c-1nc1ccccc1c2/C=N/OC(C)(C)C,0.0857 µM (active)
8,CCCCCCCCCCCC[n+]1ccc2ccccc2c1,3.83 µM (active)
9,COc1ccc2cc1Oc1ccc(cc1)C[C@H]1c3c(cc4c(c3Oc3cc5c(cc3OC)CCN(C)[C@@H]5C2)OCO4)CCN1C,2.15 µM (active)
10,CN[C@H]1CC[C@@H](c2ccc(Cl)c(Cl)c2)c2ccccc21,19.2 µM (active)
11,C[C@@H]1CCO[C@H]2Cn3cc(C(=O)NCc4ccc(F)cc4F)c(=O)c(O)c3C(=O)N12,0.0096 µM (active)
12,CN1CCCCC1CCN1c2ccccc2Sc2ccc(S(C)=O)cc21 (stereo not drawn),27.1 µM (active)
13,Cc1cn([C@H]2C[C@H](N=[N+]=[N-])[C@@H](CO)O2)c(=O)[nH]c1=O,0.271 µM (active)
14,Cc1oncc1C(=O)Nc1ccc(C(F)(F)F)cc1,inactive
15,CCCCCCOC(=O)NC(=N)c1ccc(NCc2nc3cc(C(=O)N(CCC(=O)OCC)c4ccccn4)ccc3n2C)cc1,inactive
16,CC[C@@]1(O)C(=O)OCc2c1cc1n(c2=O)Cc2cc3c([N+](=O)[O-])cccc3nc2-1,0.124 µM (active)
